Records with an inconclusive call do not appear. A number with no mark means an inactive call. Calls of active or inactive are those of the source. The call rests on the fitted dose curve; in most records, active means well fitted cell-killing curve with a large enough effect; inconclusive means small, poorly fitted or top-dose-only effect, or effect the other way; inactive means no such curve, though single readings can be large or run the other way.
Potency means the concentration at half of the fitted maximal effect.

This assay can be described thus: Quantitative High-Throughput drug screen in 47 multiple myeloma cell lines against the NCATS MIPE library collection: ARP1_JJKsccF8 cell viability assay (AID 1918928; further: nearly all actives have a fitted effect of over 40% in size). As to conditions: ARP1 myeloma cells viability, CellTiter-Glo ATP, 48 h; series mostly up to 45.8 µM; viability: at the top concentration. The text has this: PI: Beverly A. Mock Ph.D.
Laboratory of Cancer Biology and Genetics,
Center for Cancer Research, National Cancer Institute,
National Institute of Health, Bethesda, Maryland
Drug resistance and disease progression are common in multiple myeloma (MM) patients, underscoring the need for new therapeutic combinations. […] We hypothesized that effective combinations would reduce MYC expression and enhance p16 activity. […] These preclinical data identify potentially useful drug combinations for evaluation in drug-resistant MM and reveal potential mechanisms of combined drug sensitivity.
Described herein is the primary MIPE qHTS used to cherrypick compounds. Validated compounds were then further tested for potential synergistic activiy.
[1] Peat TJ, Gaikwad SM, Dubois W, Gyabaah-Kessie N, Zhang S, Gorjifard S, Phyo Z, Andres M, Hughitt VK, Simpson RM, Miller MA, Girvin AT, Taylor A, Williams D, D'Antonio N, Zhang Y, Rajagopalan A, Flietner E, Wilson K, Zhang X, Shinn P, Klumpp-Thomas C, McKnight C, Itkin Z, Chen L, Kazandijian D, Zhang J, Michalowski AM, Simmons JK, Keats J, Thomas CJ, Mock BA. Drug combinations identified by high-throughput screening promote cell cycle transition and upregulate Smad pathways in myeloma. Cancer Lett. 2023 Aug 1;568:216284. doi: 10.1016/j.canlet.2023.216284. Epub 2023 Jun 24. PMID: 37356470; PMCID: PMC10408729.
SEQUENCE No. (e.g., 1, 2, 3, etc.); […] (e.g., Cells, Incubation, Reagent, etc.); VALUE and DESCRIPTION.
1; Cells; 5 uL; white, solid bottom 1536-well Greiner assay plate.
2; Compounds; 23 nL; Kalypsis pin tool (Wako USA) equipped with a 1536-well pin head to transfer to the assay plates.
3; Incubation; 48 hours; 37C incubation.
4; Reagent;5uL; CellTiter Glo (Promega).
5; Detector; 425V; Luminescence; Viewlux PerkinElmer.
NOTES (numbers refer to Sequence numbers above)
1. The cell-based screening methods employed in this study were like those previously published. Briefly, the corresponding myeloma cell lines were screened in 1,536-well plates with 500 cells, 5-uL per well for inhibition of cell viability (assessed by measuring ATP levels with CellTiterGlo).
2. NCATS MIPE 4.0 library of approved and investigational drugs were added using the Kalypsis pin tool. Wells treated with DMSO only for 100% viability and media only cells for 0% viability were used as controls.
3. The assay plates were covered and incubated for 48 hours in a 37C, 5% CO2 incubator with controlled humidity.
4. After 48 hours, CellTilter-GloTM luminescent substrate mix (Promega) reagent was added to the assay plate and plates we incubated for 5 min at room temperature.
5. Signal was measured as median relative luminescence units on a ViewLux (PerkinElmer) multiplate reader.
[1] Heske CM, Davis MI, Baumgart JT, Wilson K, Gormally MV, Chen L, Zhang X, Ceribelli M, Duveau DY, Guha R, Ferrer M, Arnaldez FI, Ji J, Tran HL, Zhang Y, Mendoza A, Helman LJ, Thomas CJ. Matrix Screen Identifies Synergistic Combination of PARP Inhibitors and Nicotinamide Phosphoribosyltransferase (NAMPT) Inhibitors in Ewing Sarcoma. Clin Cancer Res. 2017 Dec 1;23(23):7301-7311. doi: 10.1158/1078-0432.CCR-17-1121. Epub 2017 Sep 12. PMID: 28899971; PMCID: PMC6636827.
Regarding `CCOc1ccccc1N=Nc1c(C)[nH]n(-c2nc(-c3ccccc3)cs2)c1=O`, the “viability” value was 107%.

On to `CN1CC(=O)NC1=NC(=O)Nc1cccc(Cl)c1`, for which the Potency is 20.9 µM (active).

`CN[C@@H]1CN(c2ccc3c(=O)c(C(=O)O)cn(-c4nccs4)c3n2)C[C@@H]1OC`: the Potency is 1.82 µM (active).

Regarding `OC1CCC(Nc2ncc3nc(Nc4c(F)cc(F)cc4F)n([C@@H]4CCOC4)c3n2)CC1` (stereo not given in full), the Potency was 33.2 µM (active).

Take `C=C[C@@H]1CN2CCC1C[C@@H]2C(O)c1ccnc2ccc(OC)cc12` (stereo not given in full): the Potency is 1.87 µM (active).

In the case of `CN(C)CCN(C)C(=O)c1ccc(NC(=O)Nc2ccc(-c3nc(N4CCOCC4)c4ccn(CC(F)(F)F)c4n3)cc2)cc1`, the Potency was 0.0264 µM (active).

For the compound `NS(=O)(=O)c1cc(Cl)c(Cl)c(S(N)(=O)=O)c1`, the Potency is 8.33 µM (active).

For the compound `CSc1cccc(Nc2ncc3cc(-c4c(Cl)cccc4Cl)c(=O)n(C)c3n2)c1`, the Potency is 1.87 µM (active).

Consider `Cc1csc(-c2nnc(Nc3ccc(Oc4ncccc4-c4ccnc(N)n4)cc3)c3ccccc23)c1`, for which the Potency is 5.26 µM (active).

Consider `O=C(CCCN1CCN(c2ccc(F)cc2)CC1)NC1c2ccccc2CSc2ccccc21` (stereo not given), for which the Potency is 3.72 µM (active).

Consider `O=S(=O)(NCCNCC=Cc1ccc(Br)cc1)c1cccc2cnccc12`, for which the Potency was 16.6 µM (active).

With `COc1ccc2ccc(=O)oc2c1CC=C(C)C`, the Potency is 8.33 µM (active).

With `COc1cc2ncn(-c3cc(OCc4ccccc4S(C)(=O)=O)c(C#N)s3)c2cc1OC`, the “viability” value was 104%.

Turning to `CC(C)(OCc1nn(Cc2ccccc2)c2ccccc12)C(=O)O`, the “viability” value is 111%.

As for `CCCCC[C@H](O)C=C[C@H]1[C@H](O)CC(=O)[C@H]1CCCCCCC(=O)O`, the Potency is 23.5 µM (active).

As for `Clc1ccc(COC(Cn2ccnc2)c2ccc(Cl)cc2Cl)c(Cl)c1` (stereo not given), the Potency is 18.7 µM (active).

Turning to `CCC(=C(CC)c1ccc(O)cc1)c1ccc(O)cc1`, the Potency was 18.7 µM (active).

`Cc1ccc(C(=O)N(CCCN)[C@@H](c2oc3cc(Cl)ccc3c(=O)c2Cc2ccccc2)C(C)C)cc1`: the “viability” value was 2.77%.

Turning to `CC(C)C[C@@H](C(=O)N[C@H](C(=O)OC1CCCC1)c1ccccc1)[C@H](O)C(=O)NO`, the Potency was 14.8 µM (active).

For `COc1ccnc(CS(=O)c2nc3ccc(OC(F)F)cc3[nH]2)c1OC` (stereo not given), the “viability” value is 109%.

For the compound `Cc1cn([C@@H]2C[C@@H](O)[C@H](CO)O2)c(=O)[nH]c1=O`, the “viability” value was 86.3%.

For the compound `COc1cc2nc(-c3cc(F)ccc3O)nc(N[C@@H]3CNC[C@@H]3C(C)(C)O)c2cc1OC`, the Potency was 10.5 µM (active).

Regarding `Cc1ccccc1-n1c(Cn2nc(-c3cccc(O)c3)c3c(N)ncnc32)nc2cccc(C)c2c1=O`, the Potency is 3.32 µM (active).

Turning to `CS(=O)(=O)c1ccc(C2=C(c3ccccc3)C(=O)OC2)cc1`, the “viability” value was 99.9%.

For the compound `CNc1nc(-c2ccc3c(N)n[nH]c3c2)cc(N2C[C@@H](C(=O)NC3CCCCC3)CC[C@@H]2C)n1`, the Potency is 11.8 µM (active).

With `CC(C)C[C@@H](N)[C@H](O)C(=O)N[C@H](C(=O)N[C@H](C(=O)N[C@@H](CC(=O)O)C(=O)O)C(C)C)C(C)C`, the “viability” value is 105%.

In the case of `O=[N+]([O-])c1ccc(Nc2ccccc2-c2ccccc2)c2nonc12`, the “viability” value was 62%.

As to `COc1cc2c(cc1OC)CC(=O)N(CCCN(C)C[C@H]1Cc3cc(OC)c(OC)cc31)CC2`, the “viability” value was 93.7%.

`OCCn1cc(-c2ccc3c(c2)CCC3=NO)c(-c2ccncc2)n1`: the “viability” value is 78.7%.

Take `CNC(=O)c1cc(Oc2ccc(NC(=O)Nc3ccc(Cl)c(C(F)(F)F)c3)c(F)c2)ccn1`: the Potency was 23.5 µM (active).

For the compound `CNC(=O)c1ccc2c(C(=Nc3cccc(CN(C)C)c3)c3ccccc3)c(O)[nH]c2c1`, the “viability” value is 71.2%.

Take `Cc1[nH]c(C=C2C(=O)Nc3ccc(S(=O)(=O)N(C)c4cccc(Cl)c4)cc32)c(C)c1C(=O)N1CCN(C)CC1`: the Potency is 23.5 µM (active).

As to `O=c1[nH]nc(OCCCc2ccc(Cl)cc2)c(NCc2cccnc2)c1Br`, the Potency is 18.7 µM (active).

For `Cc1cnc(Nc2cccc(CN3CCOCC3)c2)nc1Nc1cccc(S(=O)(=O)NC(C)(C)C)c1`, the Potency is 5.26 µM (active).

On to `CC(NCCc1ccc(O)cc1)C(O)c1ccc(O)cc1` (stereo not given), for which the “viability” value was 112%.

As for `COc1cc2ncnc(Nc3cc(Br)c(O)c(Br)c3)c2cc1OC`, the Potency was 1.32 µM (active).

`O=C(Nc1ccccc1)Nc1ccc(-c2ccc(C(=O)[C@H]3CCC[C@H]3C(=O)O)cc2)cc1`: the “viability” value was 115%.

Take `CCn1c(-c2nonc2N)nc2cncc(CNC3CCNCC3)c21`: the Potency is 10.5 µM (active).

Take `CCC(C)SSc1ncc[nH]1` (stereo not given): the Potency was 9.35 µM (active).

Regarding `COc1ccc(-c2cc3nccn3c(Nc3ncccc3C(N)=O)n2)cc1OC`, the Potency is 4.69 µM (active).

The values above are taken from PubChem BioAssay (NCATS).
